Inconclusive results are not listed. Where a call stands in place of a potency, no number is given. The source made the active and inactive calls. Calls follow the shape of the dose curve; as a rule, active = well fitted activation curve with a large enough effect; inconclusive = small, poorly fitted or top-dose-only effect; inactive = no such curve, though single readings can be large or run the other way.
test: qHTS assay for re-activators of p53 using a Luc reporter: Hit Validation with no p53 Expressed; settings: p53-null cells, luciferase reporter counter-screen; series mostly up to 46.1 µM
How it was run: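 Counter-screen of primary hits in a cell line not transfected with p53, in Opti-MEM with 10% FBS; compounds at several concentrations (10 mM stock, 1:5; top 46.1 µM in well), 24 h at 37 deg C, 5% CO2. Luminescence read after 10 min with Amplite reagent.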
Potency is read from the fitted curve at half-maximal effect.

| SMILES | Potency |
| --- | --- |
| C(=N\Nc1nc2ccccc2s1)/c1ccc2c(c1)OCO2 | inactive |
| Cc1ccc(S(=O)(=O)NCCOc2nc(N(C)C)nc(N3CCOCC3)n2)cc1 | inactive |
| CC1(C)Oc2ccc(NC(=O)C3COc4ccccc4O3)cc2O1 (centres undefined) | inactive |
| Cc1ccc(C(=O)Nc2ccc(Cl)cn2)cc1 | inactive |
| COc1ccc(NC(=O)/C(=C\c2ccc3c(c2)OCO3)NC(C)=O)cc1 | inactive |
| C=CCOc1c(OC)cc(/C=N/Nc2cccc(C(=O)O)c2)c(Br)c1Br | inactive |
| Cc1ccc(NC(=O)/C(Cl)=C/c2ccccc2)cc1C | inactive |
| Cc1cc(C(=O)N2CCN(c3ccccc3Cl)CC2)c(C)o1 | inactive |
| C=CCNC(=S)N/N=C(\C)c1ccccn1 | inactive |
| COc1cc(NC(=O)C(C)C)ccc1NC(=O)c1ccco1 | inactive |
| Cc1cc(-n2c(C)cc(C(=O)COc3cc(F)ccc3[N+](=O)[O-])c2C)no1 | inactive |
| CN1CC(C(=O)Nc2ccc(F)c(Cl)c2)CC1=O (centres undefined) | inactive |
| Oc1c(CN2CCOCC2)cc(COCc2ccccc2)c2cccnc12 | inactive |
| COc1ccc2oc(-c3cccc(NC(=O)CSc4ccc(Cl)cc4)c3)nc2c1 | inactive |
| Cc1cccc(-c2noc(CCC(=O)N3CCN(c4cc(C)ccc4C)CC3)n2)c1 | inactive |
| C/C(=C\C(=O)c1ccccc1)Nc1ccc2c(c1)OCO2 | inactive |
| CC(C)(C)Nc1ncnc2c1cnn2-c1ccccc1 | inactive |
| CCOC(=O)c1c(C)nc(-c2ccccc2)nc1NC(=O)CC | inactive |
| Cc1ncsc1C(=O)Nc1nc2c(s1)CCCC2 | inactive |
| COc1ccc(-n2nc([N+](=O)[O-])c(=NCc3ccco3)n2O)cc1 | inactive |

| SMILES | Potency |
| --- | --- |
| Cc1cc2[nH]c3ccccc3c2c(C)n1 | inactive |
| Cc1ccc(C(=O)Nc2nnc(SCC(=O)N3CCCc4ccccc43)s2)cc1 | inactive |
| COc1ccc(NC(=O)COC(=O)C23CC4CC(CC(O)(C4)C2)C3)cc1Cl | inactive |
| Cc1c(/C(O)=C2/C(=O)C(=O)N(Cc3cccnc3)C2c2cccs2)cnn1-c1ccccc1 (centres undefined) | inactive |
| COc1ccc(CNc2nc(-c3ccccc3)nn2C(=O)c2ccc([N+](=O)[O-])cc2)cc1 | inactive |
| O=C(OCC(=O)N1CCc2ccccc21)c1ccccc1[N+](=O)[O-] | inactive |
| COc1ccc(/C(C)=N/Nc2nccnc2Cl)cc1 | inactive |
| COc1cccc(C(=O)Nc2ccc(NC(=O)C(C)(C)C)cn2)c1 | 461 nM (active) |
| O=C(NC(=S)NCCc1ccccc1)C1CCCCC1 | inactive |
| O=C(Nc1ccc2c(c1)CCC2)c1ccccc1F | inactive |
| COc1ccc(-c2nnc(-c3ccc(Br)o3)o2)cc1OC | inactive |
| Cc1nn(-c2ccccc2)c(/N=C/c2ccccc2O)c1-c1ccccc1 | inactive |
| COc1cc(C2NC(=S)NC(O)(C(F)(F)F)C2C(=O)c2cccs2)cc(OC)c1O (centres undefined) | inactive |
| Cc1cc(NC(=O)c2cccc(COc3ccc(Br)cc3)c2)no1 | inactive |
| O=C(/C=C/c1cccs1)Nc1ccc(Br)cn1 | inactive |
| COc1ccccc1-c1c(C)nn2c(C)c(C(C)=O)cnc12 | inactive |
| O=C(Nc1nc(-c2cccs2)cs1)c1ccc([N+](=O)[O-])o1 | inactive |
| CC(=O)N1CCN(C(=O)COC(=O)COc2c(C)cc(C)cc2C)CC1 | inactive |
| CNc1nnc(SCC(=O)c2cc(C)n(C3CC3)c2C)s1 | inactive |

From PubChem BioAssay AID624331 (National Center for Advancing Translational Sciences (NCATS), 2012)
